PubChem BioAssay (NCATS)
Records with an inconclusive call do not appear. A call without a number means that no potency is given here. Activity calls are given as the source filed them. Calls come from the whole dose curve; as a rule, active = well fitted inhibition curve with a large enough effect; inconclusive = small, poorly fitted or top-dose-only effect; inactive = no such curve, though single readings can be large or run the other way.

Molecular target: N-terminal Xaa-Pro-Lys N-methyltransferase 1 (Homo sapiens) (UniProt Q9BV86)
Experiment: qHTS Assay for Inhibitors of N-terminal methyltransferase 1 (NTMT1): LOPAC validation of the NTMT1 SAHH-coupled ThioGlo3 Assay (AID 1347143);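 note: SAH from peptide methylation measured as thiol fluorescence via SAHH coupling and ThioGlo3; nearly all actives have a fitted effect of over 70% in size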; note: potency is the fitted concentration of half-maximal effect
Details: recombinant NTMT1, SAHH-coupled ThioGlo3 fluorescence; series mostly up to 114 µM
Procedure, shortened: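 In this qHTS pilot against the LOPAC set, 125nM NTMT1 met compounds tested at multiple concentrations, and fluorescence was normalized to background.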

Chain of N-terminal Xaa-Pro-Lys N-methyltransferase 1 (Homo sapiens) (Q9BV86 whole entry, looked up): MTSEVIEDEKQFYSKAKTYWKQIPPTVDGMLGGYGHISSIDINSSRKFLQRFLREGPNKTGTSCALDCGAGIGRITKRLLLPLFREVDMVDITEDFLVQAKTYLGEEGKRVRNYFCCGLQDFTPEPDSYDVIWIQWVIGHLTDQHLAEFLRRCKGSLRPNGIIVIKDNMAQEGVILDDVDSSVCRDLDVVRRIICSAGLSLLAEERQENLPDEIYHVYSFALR

SMILES	Potency
O=S1(=O)N(CCN2CC=C(c3c[nH]c4cc(F)ccc34)CC2)c2cccc3c2N1CCC3	50.1 µM (active)
COc1ccc2c(c1)C13CCCCC1C(C2)N(C)CC3 (stereo not given)	inactive
CCCN(CCC)C1CCc2cccc(O)c2C1 (stereo not given)	inactive
Cc1cc([C@@H]2CCCN2C)on1	inactive
OC1CCCCC1N1CCC(c2ccccc2)CC1 (stereo not given)	inactive
CC(N)c1cccc(Cl)c1Cl (stereo not given)	inactive
Cc1sc2ccccc2c1CC1=NCCN1	79.4 µM (active)
C[C@H](Cc1ccc2c(c1)OC(C(=O)O)(C(=O)O)O2)NC[C@H](O)c1cccc(Cl)c1	inactive
CNc1ccc2oc(C[C@H]3O[C@@]4(CC[C@H]3C)O[C@H]([C@H](C)C(=O)c3ccc[nH]3)[C@H](C)C[C@H]4C)nc2c1C(=O)O	56.2 µM (active)
CC(=O)NBr	inactive
NC(CCCCCP(=O)(O)O)C(=O)O (stereo not given)	inactive
CP(=O)(O)C1=CCNCC1	inactive
CN(N=O)c1cc(O)ccc1O	3.55 µM (active)
C[N+]1(C)C2CCC1CC(OC(=O)c1c[nH]c3ccccc13)C2 (stereo not given)	31.6 µM (active)
NC(N)=Nc1ccc2[nH]c3c(c2c1)C[C@@]1(O)[C@H]2Cc4ccc(O)c5c4[C@@]1(CCN2CC1CC1)[C@H]3O5	22.4 µM (active)

Molecular target: Furin (Homo sapiens) (UniProt P09958)
Experiment: Furin counterscreen qHTS for Zika virus inhibitors (AID 1347149);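 note: purified recombinant full-length human furin enzyme at 5 nM; fluorescence gain from furin cutting a BOC-RVRR-AMC peptide substrate over 15 min; top concentration of the series differs between compounds; nearly all actives have a fitted effect of over 70% in size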
Details: furin enzymatic counterscreen, fluorogenic substrate; series mostly up to 57.5 µM
Procedure, shortened: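 Counterscreen measures cleavage of 2 microM BOC-RVRR-AMC, below its ~15 microM Km, by 5 nM full-length human furin at pH 7.0 after a 15-min compound preincubation. Inhibition derives from the 15-min fluorescence increase at 37C.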

Chain of Furin (Homo sapiens) (P09958 whole entry, looked up): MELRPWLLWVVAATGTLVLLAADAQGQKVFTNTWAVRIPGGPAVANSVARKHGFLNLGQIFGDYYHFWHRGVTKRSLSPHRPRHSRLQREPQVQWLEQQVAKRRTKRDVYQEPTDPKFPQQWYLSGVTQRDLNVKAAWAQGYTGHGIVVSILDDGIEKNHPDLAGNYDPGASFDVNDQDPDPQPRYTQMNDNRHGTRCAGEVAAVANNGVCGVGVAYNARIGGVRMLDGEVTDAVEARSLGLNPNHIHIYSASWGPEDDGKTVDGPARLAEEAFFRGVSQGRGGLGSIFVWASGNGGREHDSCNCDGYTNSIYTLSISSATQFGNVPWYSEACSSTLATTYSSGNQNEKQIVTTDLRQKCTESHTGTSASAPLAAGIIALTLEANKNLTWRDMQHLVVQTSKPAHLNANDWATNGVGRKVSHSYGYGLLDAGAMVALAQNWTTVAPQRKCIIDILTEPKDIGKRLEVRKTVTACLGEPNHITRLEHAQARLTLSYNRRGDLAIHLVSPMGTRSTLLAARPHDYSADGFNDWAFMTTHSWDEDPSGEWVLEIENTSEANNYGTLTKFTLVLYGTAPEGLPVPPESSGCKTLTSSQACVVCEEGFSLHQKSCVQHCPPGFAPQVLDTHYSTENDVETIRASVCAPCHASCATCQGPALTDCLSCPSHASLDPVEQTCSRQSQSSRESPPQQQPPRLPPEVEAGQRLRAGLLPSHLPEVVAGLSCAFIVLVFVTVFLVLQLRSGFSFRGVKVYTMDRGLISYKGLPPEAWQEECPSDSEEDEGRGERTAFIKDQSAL

SMILES	Potency
CC[C@H](C)[C@H]1O[C@]2(C=C[C@@H]1C)C[C@@H]1C[C@@H](C/C=C(\C)[C@@H](O[C@H]3C[C@H](OC)[C@@H](O[C@H]4C[C@H](OC)[C@@H](O)[C@H](C)O4)[C@H](C)O3)[C@@H](C)/C=C/C=C3\CO[C@@H]4[C@H](O)C(C)=C[C@@H](C(=O)O1)[C@]34O)O2	inactive
Oc1cc(Cl)c(Cl)cc1Cl	inactive
C[C@@]1(C(=O)O)CC[C@]2(C)CC[C@]3(C)C4=CC(=O)c5cc(O)c(O)cc5[C@]4(C)CC[C@@]3(C)[C@@H]2C1	inactive
C[C@@H]1[C@@H]2Cc3ccc(O)cc3[C@@]1(C)CCN2CC1CC1	inactive

Test system: Zika virus NS2B-NS3 protease (unlinked)
Experiment: Optimization of GU AMC qHTS for Zika virus inhibitors: Unlinked NS2B-NS3 protease assay (AID 1347151); note: nearly all actives have a fitted effect of over 80% in size; note: potency is the fitted concentration of half-maximal effect
Details: recombinant ZIKV NS2B-NS3 protease, fluorogenic AMC substrate; series mostly up to 52.5 µM
Procedure, shortened: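 Unlinked protease (25 nM final); buffer 10 mM Tris-HCl pH 8.0 + 0.01% Tween 20; AMC substrate; 15 min RT, dark; Δfluorescence normalized to no-inhibitor/no-enzyme controls; 4-parameter Hill fit.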

SMILES	Potency
CN1CCC[C@@H]1Cc1c[nH]c2ccc(Nc3ncccc3[N+](=O)[O-])cc12	inactive
O=S1(=O)N(CCN2CC=C(c3c[nH]c4cc(F)ccc34)CC2)c2cccc3c2N1CCC3	inactive
CC(N)Cc1c[nH]c2ccc(OCc3cccs3)cc12 (stereo not given)	inactive
COc1ccc2c(c1)C13CCCCC1C(C2)N(C)CC3 (stereo not given)	inactive
CC[C@H](C)[C@H]1O[C@]2(C=C[C@@H]1C)C[C@@H]1C[C@@H](C/C=C(\C)[C@@H](O[C@H]3C[C@H](OC)[C@@H](O[C@H]4C[C@H](OC)[C@@H](O)[C@H](C)O4)[C@H](C)O3)[C@@H](C)/C=C/C=C3\CO[C@@H]4[C@H](O)C(C)=C[C@@H](C(=O)O1)[C@]34O)O2	inactive
CCCN(CCC)C1CCc2cccc(O)c2C1 (stereo not given)	inactive
Cc1cc([C@@H]2CCCN2C)on1	inactive
Cc1o[nH]c(=O)c1CC(N)C(=O)O (stereo not given)	inactive
C[N+]1(C)CCc2cc3c(cc2[C@H]1[C@@H]1OC(=O)c2c1ccc1c2OCO1)OCO3	inactive
OC1CCCCC1N1CCC(c2ccccc2)CC1 (stereo not given)	inactive
CC(N)c1cccc(Cl)c1Cl (stereo not given)	inactive
COC(=O)N1CCN(C(=O)Cc2ccc(Cl)c(Cl)c2)C(CN2CCCC2)C1 (stereo not given)	inactive
CCNC(=O)[C@H]1O[C@@H](n2cnc3c(N)ncnc32)[C@H](O)[C@@H]1O	inactive
Cc1sc2ccccc2c1CC1=NCCN1	26.7 µM (active)
CC(C)(O)[C@@H]1C2OC(=O)[C@@H]1[C@]1(O)C[C@H]3O[C@]34C(=O)O[C@H]2[C@]14C (tested in a mixture with another compound)	inactive
N=C(N)c1ccc(CS(=O)(=O)F)cc1	inactive
COc1ccc2[nH]c3c(c2c1)CCNC3	26.7 µM (active)
CCCN(CCC)[C@H]1CCc2c(F)ccc(O)c2C1	inactive

SMILES	Potency
Cc1[nH]c2ccc(O)cc2c1CCN	inactive
C[C@H](Cc1ccc2c(c1)OC(C(=O)O)(C(=O)O)O2)NC[C@H](O)c1cccc(Cl)c1	inactive
CCCN(CCC)[C@@H]1CCc2cccc(O)c2C1	inactive
Nc1ccc(CCN2CCN(c3cccc(C(F)(F)F)c3)CC2)cc1	inactive
CNc1ccc2oc(C[C@H]3O[C@@]4(CC[C@H]3C)O[C@H]([C@H](C)C(=O)c3ccc[nH]3)[C@H](C)C[C@H]4C)nc2c1C(=O)O	23.8 µM (active)
CC(=O)NBr	inactive
Ic1ccccc1CNC1C2CCN(CC2)C1C(c1ccccc1)c1ccccc1 (stereo not given)	inactive
CCOC(=O)c1ncn2c1[C@@H]1CCCN1C(=O)c1cc(OC)ccc1-2	inactive
Oc1ccc2c3c1O[C@H]1c4[nH]c5ccccc5c4C[C@@]4(O)C(C2)N(CC2CC2)CCC314 (stereo not given in full)	inactive
CN1CCC(c2c[nH]c3ccc(O)cc23)CC1	inactive
NC(CCCCCP(=O)(O)O)C(=O)O (stereo not given)	inactive
CP(=O)(O)C1=CCNCC1	inactive
Cc1c2ccncc2c(C)c2c1[nH]c1ccccc12	21.2 µM (active)
CN(N=O)c1cc(O)ccc1O	inactive
C[N+]1(C)C2CCC1CC(OC(=O)c1c[nH]c3ccccc13)C2 (stereo not given)	inactive
C=CCN1CCC23c4c5ccc(O)c4O[C@H]2C(=O)CC[C@@]3(O)C1C5 (stereo not given in full)	inactive
Oc1ccc2c3c1O[C@H]1c4oc5ccccc5c4C[C@@]4(O)C(C2)N(CC2CC2)CCC314 (stereo not given in full)	inactive
NC(N)=Nc1ccc2[nH]c3c(c2c1)C[C@@]1(O)[C@H]2Cc4ccc(O)c5c4[C@@]1(CCN2CC1CC1)[C@H]3O5	inactive
